aDG glyco act: increases alpha dystroglycan glycosylation; Pro5-aDG cells, alpha-DG glycosylation AlphaScreen (IIH6); 0% Pro5, 100% B10-LARGE cell signal; 360,000 tested, 0.22% active; activation, % at 10 µM; AID 624168;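 active means activation of at least 8% versus controls, or a plate z-score of at least 8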;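 further: Pro5 are CHO cells carrying HIG-tagged alpha-DG that lacks glycosylation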
Glyco luc inh: N-linked glycosylation inhibition | D54 ERlucT glycosylation luciferase reporter, 24 h; percent of 100 nM tunicamycin response | reporter increase, % at 12.5 µM | 360,000 tested, 0.23% active | AID 588692;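 active means mean luciferase reporter signal, scaled so untreated is 0 and the glycosylation-blocking control 100, at or above a set limit in every replicate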;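 further: luciferase carries N-glycosylation sites so blocking glycosylation raises the light; 0% = median of neutral control wells and 100% = median of 100 nM tunicamycin wells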
ARNT-TACC3 inh: disruptors of human ARNT/TACC3 interaction | Q9Y6A5 | AlphaScreen His-ARNT PAS-B/GST-TACC3 binding, luminescence; TACC3 fragment carries E629A point mutation | inhibition, % at 9.99 µM | 390,000 tested, 0.66% active | AID 623870;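 active means mean inhibition of replicates at least 50% and at least half of replicates each reaching 50%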;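 further: 0% = complete ARNT plus TACC3 wells and 100% = ARNT alone without TACC3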
Cardio protect: protects H9c2 cardiomyocytes from peroxide injury. protection from H2O2 cell death, % at 20 µM. 360,000 tested, 0.63% active. H2O2 injury protection, ATPLite, 2 h. AID 588492;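 active means compounds giving at least 50% protection of heart cells from peroxide-induced death in the single-dose screen, raw or plate-pattern-corrected value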;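 further: 0% = DMSO wells with peroxide and 100% = DMSO wells without peroxide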
Vif inh: inhibitors of HIV Vif; HEK293T cells, Vif self-association by quenched fluorescence, imaging, 24 h; inhibition, % at 7.49 µM; 340,000 tested, 0.35% active; AID 602346; in the data active means inhibition above about 50%, passing the limit was not always enough
Starred values were filed as active, the others as inactive; ? = inconclusive; . = not tested or not shown. Shown are actives, neighbours in structure and some others; about 1.7% of the full set was active somewhere.

SMILES	aDG glyco act	Glyco luc inh	ARNT-TACC3 inh	Cardio protect	Vif inh
O=C(NCc1ccccc1)c1ccc(/C=N/O)nc1	-0.2	2.2	6.7	-3.8	?
C[C@@H]1CN([C@@H](C)CO)S(=O)(=O)c2ccc(C3=CCCC3)cc2O[C@H]1CN(C)C(=O)c1ccncc1	.	.	3.7	.	.
Cc1nc2c(nc1C)C(=O)c1ccccc1C2=O	14.3*	-16.3	5.8	-15.3	-11.3
C[C@@H]1CN([C@@H](C)CO)C(=O)c2cccc(N(C)C)c2O[C@H]1CN(C)S(C)(=O)=O	.	.	17.7	.	.
CC(=O)c1cccc(-c2cnc3c(NC=O)cc(-c4ccc(F)cc4)cn23)c1	-0.4	5.5	.	60.9*	.
O=c1cc(-c2ccncc2)oc2c1ccc1ccccc12	0.0	18.1	-1.7	66.5*	-9.7
CCN(CC(=O)Nc1c(F)cccc1F)C(=O)CCCc1nc2ccccc2c(=O)[nH]1	0.3	0.3	-6.0	26.4	26.9
Cc1[nH]c2ccc(C(=O)N3CCN(Cc4ccccc4)CC3)cc2c1C	-0.1	-4.2	4.9	-8.4	24.3
COc1ccc(NC(=O)C(OC(=O)c2ccc([N+](=O)[O-])o2)c2ccccc2)cc1Cl (configuration not stated)	0.0	-0.4	.	52.4*	-0.6
Cc1nc2ccc(C(=O)NCCc3c[nH]c4ccccc34)cn2c1N(C)C(=O)CCc1ccccc1	-0.1	-1.9	.	23.7	54.0*
C[C@H](CO)N1C[C@H](C)[C@@H](CN(C)S(=O)(=O)c2ccccc2)Oc2c(NC(=O)Cc3ccccc3)cccc2C1=O	0.1	27.7*	1.3	0.2	11.9
COc1ccc2[nH]c(C(=O)N3CCN(Cc4ccccc4)CC3)cc2c1OC	0.0	45.0*	6.9	-4.9	1.4
O=C(NNC(=O)c1ccccc1OCc1ccc(F)cc1)c1ccccc1O	0.7	-10.2	0.5	38.6	-9.8
COc1ccc(-c2cc(C(=O)Nc3ccc(O)cc3)c3ccccc3n2)cc1OC	-0.3	-0.9	13.6	1.6	-22.3
C=C(C)CN(CC)C(=O)CSc1nc2ncc(Cl)cc2[nH]1	0.0	0.8	-0.6	6.8	-0.6
COCCn1c(N)c(C#N)c2nc3ccccc3nc21	-0.3	9.5	1.7	-3.5	3.1
C/C(=N/NC(=O)c1cccs1)c1ccc(NC(=O)COc2ccc(Cl)cc2Cl)cc1	0.2	39.7*	-2.1	1.4	?
COc1ccc(-c2ccc3c(c2)O[C@@H](CN(C)C(=O)Nc2ccccc2F)[C@@H](C)CN([C@@H](C)CO)S3(=O)=O)cc1	.	.	3.4	.	.
O=C(C[C@@H]1C=C[C@@H](NC(=O)C2CC2)[C@H](CO)O1)NCc1ccncc1	.	.	-5.0	.	.
COC/C=C/C1=CC2=CC(=O)C(C)(OC(=O)c3cnc4ccccc4n3)C(=O)C2=CN1CCCOC(C)C (configuration not stated)	-0.1	-1.1	10.8*	3.4	5.4
CN(Cc1nc2ccccc2c(=O)[nH]1)C(=O)c1cccc(S(=O)(=O)N2CCCC2)c1	0.3	-0.1	-1.6	39.8	12.6
CCOC(=O)/C=C(\C)Sc1cc(=O)oc2ccccc12	0.4	25.1*	-0.7	11.2	-3.0
Oc1c(Br)cc(Br)cc1C=NCc1ccc(F)cc1	-0.2	-1.5	-1.7	60.4*	-4.0
CC(=O)Nc1ccc(/C(C)=N/Nc2nc(Nc3cccc4ccccc34)nc(N3CCOCC3)n2)cc1	-0.2	-10.1	-14.1	63.1*	9.3
Cc1noc(C)c1S(=O)(=O)Nc1ccc2c(c1)C(=O)N([C@@H](C)CO)C[C@@H](C)[C@H](CN(C)C)O2	.	.	-1.9	.	.
SMILES	aDG glyco act	Glyco luc inh	ARNT-TACC3 inh	Cardio protect	Vif inh
CN(C)CCCN1C(=O)c2cccc3c([N+](=O)[O-])ccc(c23)C1=O	-0.4	56.6*	5.6	-11.6	-18.5
CCC1=Nc2cc(C(=O)NCc3ccco3)ccc2Sc2ccc(C)cc21	-0.1	11.2	0.8	-0.7	56.9*
CCc1sc(C(=O)Nc2nc(-c3ccccn3)cs2)cc1C	2.0	-2.0	63.4*	51.4*	2.4
COc1ccc(NC2=C(C)C(=O)CC2)cc1	-0.5	31.7*	-2.6	0.0	20.5
C[C@@H]1CN([C@@H](C)CO)C(=O)c2cc(Br)cnc2O[C@@H]1CN(C)Cc1ccccc1	.	.	2.0	.	.
CCCN1[C@@H]2Cn3c(cccc3=O)[C@H]1[C@@H](C(=O)Nc1ccccc1)[C@@H]2CO	.	.	0.5	.	.
CCN1CCN(C(=O)C(C)Nc2ccc(OC)cc2OC)CC1 (configuration not stated)	-0.5	1.5	42.3*	-6.0	-2.6
COCCNC(=O)C[C@H]1CC[C@@H]2[C@@H](COc3ccc(NC(=O)COC)cc3C(=O)N2C)O1	.	.	-8.8	.	.
C[C@@H]1CN([C@@H](C)CO)C(=O)c2cccc(N(C)C)c2O[C@H]1CN(C)Cc1ccc(C(=O)O)cc1	.	.	-8.7	.	.
O=C(NNC(=S)Nc1cccc2ccccc12)c1cccc(Br)c1	-0.1	-0.8	28.9*	-15.5	-5.5
O=C(/C(=C(\[O-])c1ccccc1)[n+]1ccc2ccccc2c1)c1ccccc1	0.0	-0.5	49.8*	1.3	-5.2
O=C(N[C@@H]1CC[C@@H](CCn2cc(C3CC3)nn2)O[C@@H]1CO)c1cccnc1	.	.	-15.7	.	.
Cc1noc(C)c1S(=O)(=O)N(C)C[C@@H]1OCCCC[C@H](C)Oc2ccc(NS(=O)(=O)c3ccc(F)cc3)cc2C(=O)N([C@H](C)CO)C[C@@H]1C	.	.	12.6	.	.
Cc1ccc(NC(=O)C2CC2c2ccccc2)c([N+](=O)[O-])c1 (configuration not stated)	-0.1	0.0	45.6*	-1.6	32.1
CNC[C@@H]1Oc2ncc(Br)cc2C(=O)N([C@@H](C)CO)C[C@H]1C	.	.	-0.2	.	.
COc1ccc(-c2csc(NC(=O)c3cccc(N4C(=O)CCC4=O)c3)n2)cc1OC	0.0	-4.1	.	84.8*	-6.2
O=C(Cc1ccccc1)Nc1nnc(-c2ccccc2)o1	-0.1	3.7	17.4	6.8	-2.2
Cc1noc(C)c1S(=O)(=O)N(C)C[C@@H]1OCCCC[C@@H](C)Oc2ccc(NS(=O)(=O)c3cccs3)cc2C(=O)N([C@H](C)CO)C[C@@H]1C	.	.	0.3	.	.
COc1ccc(S(=O)(=O)N(C)C[C@H]2Oc3ccc(NC(=O)CCC(F)(F)F)cc3CC(=O)N([C@@H](C)CO)C[C@H]2C)cc1	.	.	-17.3	.	.
O=C(C[n+]1cccc2ccccc21)c1ccc(Br)cc1	-0.1	-2.2	-0.4	-2.2	93.0*
COc1ccc(C#Cc2ccc3c(c2)[C@H]2[C@H](CCN2C(=O)C2CCOCC2)[C@H](CO)N3)cc1	.	.	2.4	.	.
CCCCn1c(NC(=O)c2ccccc2)c(C#N)c2nc3ccccc3nc21	0.5	3.3	14.9	-3.3	51.8*
COc1ccc(CN(C)C[C@@H]2Oc3ccc(NS(=O)(=O)c4ccccc4)cc3C(=O)N([C@H](C)CO)C[C@H]2C)cc1	.	.	-5.9	.	.
C[C@H]1CN([C@@H](C)CO)C(=O)c2cc(NS(=O)(=O)c3ccccc3)ccc2O[C@@H]1CN(C)C(=O)Nc1ccc(F)cc1	.	.	-9.1	.	.
C[C@@H]1CN([C@@H](C)CO)C(=O)c2cc(NC(=O)C3CCCCC3)ccc2O[C@@H]1CN(C)C(=O)Nc1ccc(F)cc1	.	.	8.5	.	.
COCc1cc(C)nc(SCC(=O)c2ccc(O)c(O)c2)c1C#N	-0.1	-6.3	-1.5	76.1*	18.4
